Experimental data from PubChem BioAssay AID588590 (National Center for Advancing Translational Sciences (NCATS), 2011).
Out of some 390,000 compounds screened, about 4,000 (1%) were called active. Inconclusive results (about 7%) are left out. The full list was thinned out, with actives kept by preference. Values without a mark were called inactive. Calls follow the shape of the dose curve; as a rule, active = well fitted inhibition curve with a large enough effect; inconclusive = small, poorly fitted or top-dose-only effect, or another doubt; inactive = no such curve, though single readings can be large or run the other way.

target: DNA polymerase iota (Homo sapiens) (UniProt Q9UNA4); assay: qHTS for Inhibitors of Polymerase Iota; details: Pol iota fluorescent replication assay, 10 min; series mostly up to 115 µM; activity, negative = inhibition: at the top concentration
Summary of the method: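 Fluorescent replication assay read twice, at 0 min and 10 min after adding 50 nM (final) substrate. Enzyme (10 nM) and compounds were first incubated 15 min at room temperature; enzyme-free buffer wells were negative controls.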
Potency is read from the fitted curve at half-maximal effect.

DNA polymerase iota (Homo sapiens), sequence (Q9UNA4 whole entry, looked up): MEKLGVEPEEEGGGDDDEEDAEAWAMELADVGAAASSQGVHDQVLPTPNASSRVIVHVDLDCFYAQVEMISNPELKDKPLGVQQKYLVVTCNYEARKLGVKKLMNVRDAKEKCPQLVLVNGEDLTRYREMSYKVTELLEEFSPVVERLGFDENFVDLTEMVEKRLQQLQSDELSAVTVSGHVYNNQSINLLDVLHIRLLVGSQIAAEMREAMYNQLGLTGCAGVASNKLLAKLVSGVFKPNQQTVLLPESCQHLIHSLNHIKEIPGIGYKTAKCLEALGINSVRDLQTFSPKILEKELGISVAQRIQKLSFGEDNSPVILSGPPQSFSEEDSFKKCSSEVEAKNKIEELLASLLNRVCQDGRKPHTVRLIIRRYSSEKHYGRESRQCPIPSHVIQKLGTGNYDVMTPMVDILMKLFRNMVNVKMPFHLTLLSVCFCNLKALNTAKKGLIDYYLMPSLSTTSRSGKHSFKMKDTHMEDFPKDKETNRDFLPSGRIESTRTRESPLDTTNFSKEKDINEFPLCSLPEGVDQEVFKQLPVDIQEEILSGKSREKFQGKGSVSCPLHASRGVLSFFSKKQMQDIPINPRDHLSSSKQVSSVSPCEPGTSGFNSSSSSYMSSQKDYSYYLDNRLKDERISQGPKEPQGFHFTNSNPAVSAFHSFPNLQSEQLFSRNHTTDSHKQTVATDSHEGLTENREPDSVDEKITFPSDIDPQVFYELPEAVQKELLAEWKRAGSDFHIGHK

Compound	activity, negative = inhibition [%]	Potency
CCC(=O)Nc1cccc(C(=O)OCc2cc(=O)n3nc(CC)sc3n2)c1	22.1	–
C=C1c2c(Cl)ccc(O)c2C(O)=C2C(=O)[C@]3(O)C(O)=C(C(N)=O)C(=O)[C@@H](N(C)C)[C@@H]3[C@@H](O)C12 (stereo partly specified)	–	2.51 µM (active)
Cc1ccc(OCCSc2nc(C)c(Cc3ccccc3)c(=O)[nH]2)cc1	14.1	–
Cn1c(=O)oc2cc(S(=O)(=O)CCC(=O)NCCc3ccc(Cl)cc3)ccc21	21.8	–
Cc1cc(C=O)c(C)n1-c1ccc(NC2CCCCC2)c([N+](=O)[O-])c1	-6.87	–
COc1cc(Cl)c(C)cc1NC(=O)CCc1nc2cccnc2n1Cc1cccs1	-4.61	–
COc1cc(-c2n[nH]c(=S)n2Cc2ccccc2)cc(OC)c1OC	45.3	–
CCCOC(=O)c1c(NC(=O)c2cc3nc(-c4ccc(OC)cc4)cc(C(F)(F)F)n3n2)sc2c1CCCC2	-29	–
CCc1nnc(NC(=O)C2CCCN2S(=O)(=O)c2ccccc2)s1 (stereo unspecified)	-7.41	–
COC(=O)c1ccccc1NS(=O)(=O)c1ccc2c(c1)CCCN2C(C)=O	-5.29	–
COCCCNC(=O)Cn1cc(/C=C(\C#N)C(=O)N2CCN(c3ccccc3)CC2)c2ccccc21	-9.17	–
CCOc1ccc(NC(=O)c2ncoc2-c2ccco2)cc1	2.03	–
CS(=O)(=O)c1ccc(Cl)c(NC(=O)COC(=O)c2ncc(Cl)c(Cl)c2Cl)c1	27.4	–
CCCCNC(=O)Cn1c(SCc2cccc(Cl)c2)nc2ccncc21	24.8	–
COc1cc2nc(Cl)nc(NC3CC3)c2cc1OC	17.8	–
O=C(/C=C/c1ccco1)NC(=S)Nc1ccccc1Br	–	25.1 µM (active)
Cc1ccc(-c2nn3c(=O)cc(CN4CCN(S(=O)(=O)c5ccc(Cl)cc5)CC4)nc3s2)cc1	-15.6	–
CN(C)c1cccc2ccccc12	14.8	–

Compound	activity, negative = inhibition [%]	Potency
COc1c(O)cc2oc(-c3ccc(O)c(O)c3)cc(=O)c2c1O	–	7.94 µM (active)
COc1cc(OC)c(/C=C/c2ccnc3ccccc23)c(OC)c1	6.37	–
CCCCNC(=O)c1c[nH]c2ccc(S(=O)(=O)Nc3ccc(OCC)cc3)cc2c1=O	-18.8	–
O=C(CCS(=O)(=O)c1ccc(Br)cc1)NCCc1ccc(Cl)cc1	-25.8	–
CCc1cc2c(-c3ccccc3)cc(=O)oc2c2c1OCN(Cc1ccc(C)cc1)C2	21.1	–
COc1cc(OC)cc(C(=O)Nc2ccc3nc(Nc4cccc(C(F)(F)F)c4)cc(C)c3c2)c1	13.8	–
Cc1ccc(Cn2c(=O)n(Cc3nc(-c4ccccc4)no3)c(=O)c3cc4c(cc32)OCO4)cc1	-10.1	–
CCc1ccc(NC(=O)CN2C(=O)CCSc3ccc(S(=O)(=O)N4CCCC4)cc32)cc1	8.35	–
CCc1cccc(CC)c1NC(=O)Cn1c(=O)c(-c2cc(C)ccc2NC(C)=O)nc2ccccc21	0.919	–
Cc1ccc(-c2onc(C)c2C)cc1S(=O)(=O)Nc1ccccn1	4.7	–
CC(NC(=O)CCc1cn(Cc2ccccc2Cl)c2ccccc12)c1ccccc1 (stereo unspecified)	6.58	–
CCN1CCN(CCCNC(=O)c2ccc3c(c2)sc2nc(-c4ccc(OC)cc4)cn23)CC1	21.9	–
Cc1ccc(NC(=O)Cn2c(=O)n(-c3ccccc3)c(=O)c3c4c(sc32)CCCC4)cc1	1.6	–
Cc1c(CC(=O)N2CCN(C(=O)C3COc4ccccc4O3)CC2)c(=O)oc2c(O)c(O)ccc12 (stereo unspecified)	–	3.16 µM (active)
Cc1csc(SCC(=O)Nc2sccc2C#N)n1	–	22.4 µM (active)
CCOc1ccccc1NC(=O)CCc1nnc2ccc(NCc3ccco3)nn12	–	50.1 µM (active)
COC(=O)c1cc(NC(=O)c2sc3ccccc3c2Cl)cc(C(=O)OC)c1	8.39	–
CCC(Sc1nnc(-c2ccc(OC)cc2)c(-c2ccc(OC)cc2)n1)C(=O)NC1CCCCC1 (stereo unspecified)	9.48	–
